Measurements: PMC11006913
Residue numbers refer to the chain shown, from its start.

Assays:
Assay in all cases: PBM; 200 nM protein, PBS
Settings in all cases: dsDNA, one strand shown
[1] = molecular target: HOXB4 (Homo sapiens, UniProt P17483 148-234)
[2] = molecular target: HOXB4 (Homo sapiens, UniProt P17483 148-234, V174I)
[3] = molecular target: VAX1 (Homo sapiens, UniProt Q5SQQ9 86-172)
[4] = molecular target: VAX1 (Homo sapiens, UniProt Q5SQQ9 86-172, T142I)
[5] = molecular target: VAX1 (Homo sapiens, UniProt Q5SQQ9 86-172, K157R)
[6] = molecular target: T1, VENTX (Homo sapiens, UniProt O95231 78-163, R121Q)
T1 sequence: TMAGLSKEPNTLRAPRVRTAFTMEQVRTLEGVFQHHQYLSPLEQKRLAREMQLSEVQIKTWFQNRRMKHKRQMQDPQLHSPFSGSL

[7] = molecular target: HOXA4 (Homo sapiens, UniProt Q00056 201-287, W262R)
[8] = molecular target: T2, VENTX (Homo sapiens, UniProt O95231 78-163, Y115F)
T2 sequence: T1 sequence with Y38F, Q44R

[9] = molecular target: HOXA2 (Homo sapiens, UniProt O43364 129-215, R185T)
[10] = molecular target: HOXA4 (Homo sapiens, UniProt Q00056 201-287, R217L)
[11] = molecular target: HOXA2 (Homo sapiens, UniProt O43364 129-215, R185K)
[12] = molecular target: HOXA4 (Homo sapiens, UniProt Q00056 201-287)
[13] = molecular target: HOXA2 (Homo sapiens, UniProt O43364 129-215, Y150S)
[14] = molecular target: HOXA4 (Homo sapiens, UniProt Q00056 201-287, W262F)
[15] = molecular target: HOXA2 (Homo sapiens, UniProt O43364 129-215)
Chain of HOXA2 (Homo sapiens, UniProt O43364 129-215) (O43364 129-215): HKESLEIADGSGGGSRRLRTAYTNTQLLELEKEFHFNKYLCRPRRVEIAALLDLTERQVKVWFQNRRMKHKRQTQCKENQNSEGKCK

Chain of HOXA2 (Homo sapiens, UniProt O43364 129-215, Y150S) (O43364 129-215 Y150S): as the sequence (O43364 129-215) above, with Y22S counted along it
Chain of VAX1 (Homo sapiens, UniProt Q5SQQ9 86-172) (Q5SQQ9 86-172): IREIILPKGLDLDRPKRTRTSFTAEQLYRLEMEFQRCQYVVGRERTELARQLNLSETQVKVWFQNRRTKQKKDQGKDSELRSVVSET
Chain of HOXA2 (Homo sapiens, UniProt O43364 129-215, R185T) (O43364 129-215 R185T): as the sequence (O43364 129-215) above, with R57T counted along it
Chain of HOXB4 (Homo sapiens, UniProt P17483 148-234, V174I) (P17483 148-234 V174I): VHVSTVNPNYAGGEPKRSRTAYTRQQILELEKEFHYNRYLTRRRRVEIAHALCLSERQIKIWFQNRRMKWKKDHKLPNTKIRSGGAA
Chain of HOXA4 (Homo sapiens, UniProt Q00056 201-287, W262F) (Q00056 201-287 W262F): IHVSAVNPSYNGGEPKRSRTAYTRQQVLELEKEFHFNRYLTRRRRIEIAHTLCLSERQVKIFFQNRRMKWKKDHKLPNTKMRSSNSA
Chain of HOXA2 (Homo sapiens, UniProt O43364 129-215, R185K) (O43364 129-215 R185K): as the sequence (O43364 129-215) above, with R57K counted along it
Chain of HOXA4 (Homo sapiens, UniProt Q00056 201-287, W262R) (Q00056 201-287 W262R): as the sequence (Q00056 201-287 W262F) above, with F62R counted along it
Chain of HOXA4 (Homo sapiens, UniProt Q00056 201-287, R217L) (Q00056 201-287 R217L): as the sequence (Q00056 201-287 W262F) above, with R17L, F62W counted along it
Chain of HOXB4 (Homo sapiens, UniProt P17483 148-234) (P17483 148-234): as the sequence (P17483 148-234 V174I) above, with I27V counted along it
Chain of VAX1 (Homo sapiens, UniProt Q5SQQ9 86-172, T142I) (Q5SQQ9 86-172 T142I): as the sequence (Q5SQQ9 86-172) above, with T57I counted along it
Chain of HOXA4 (Homo sapiens, UniProt Q00056 201-287) (Q00056 201-287): as the sequence (Q00056 201-287 W262F) above, with F62W counted along it
Chain of VAX1 (Homo sapiens, UniProt Q5SQQ9 86-172, K157R) (Q5SQQ9 86-172 K157R): as the sequence (Q5SQQ9 86-172) above, with K72R counted along it

Row | Sequence | binding signal [1] | binding signal [2] | binding signal [3] | binding signal [4] | binding signal [5] | binding signal [6] | binding signal [7] | binding signal [8] | binding signal [9] | binding signal [10] | binding signal [11] | binding signal [12] | binding signal [13] | binding signal [14] | binding signal [15]
1 | GGAGCTCC | 7.69 upbm affinity estimate (log intensity, higher = more binding, comparable within an allelic series) | 7.37 upbm affinity estimate (log intensity, higher = more binding, comparable within an allelic series) | 7.36 upbm affinity estimate (log intensity, higher = more binding, comparable within an allelic series) | 7.59 upbm affinity estimate (log intensity, higher = more binding, comparable within an allelic series) | 7.58 upbm affinity estimate (log intensity, higher = more binding, comparable within an allelic series) | – | – | – | – | – | – | – | – | – | –
2 | GCCGCCGC | 7.18 upbm affinity estimate (log intensity, higher = more binding, comparable within an allelic series) | 7.39 upbm affinity estimate (log intensity, higher = more binding, comparable within an allelic series) | – | – | – | 7.93 upbm affinity estimate (log intensity, higher = more binding, comparable within an allelic series) | 9.6 upbm affinity estimate (log intensity, higher = more binding, comparable within an allelic series) | 7.83 upbm affinity estimate (log intensity, higher = more binding, comparable within an allelic series) | 6.96 upbm affinity estimate (log intensity, higher = more binding, comparable within an allelic series) | 9.61 upbm affinity estimate (log intensity, higher = more binding, comparable within an allelic series) | 9.77 upbm affinity estimate (log intensity, higher = more binding, comparable within an allelic series) | 9.67 upbm affinity estimate (log intensity, higher = more binding, comparable within an allelic series) | 10.3 upbm affinity estimate (log intensity, higher = more binding, comparable within an allelic series) | 9.69 upbm affinity estimate (log intensity, higher = more binding, comparable within an allelic series) | 6.9 upbm affinity estimate (log intensity, higher = more binding, comparable within an allelic series)
3 | GGTCATTA | 13.3 upbm affinity estimate (log intensity, higher = more binding, comparable within an allelic series) | 14 upbm affinity estimate (log intensity, higher = more binding, comparable within an allelic series) | 13.6 upbm affinity estimate (log intensity, higher = more binding, comparable within an allelic series) | 13.5 upbm affinity estimate (log intensity, higher = more binding, comparable within an allelic series) | 13.6 upbm affinity estimate (log intensity, higher = more binding, comparable within an allelic series) | 11.8 upbm affinity estimate (log intensity, higher = more binding, comparable within an allelic series) | 10.6 upbm affinity estimate (log intensity, higher = more binding, comparable within an allelic series) | 11.8 upbm affinity estimate (log intensity, higher = more binding, comparable within an allelic series) | 13 upbm affinity estimate (log intensity, higher = more binding, comparable within an allelic series) | 12.5 upbm affinity estimate (log intensity, higher = more binding, comparable within an allelic series) | 13.7 upbm affinity estimate (log intensity, higher = more binding, comparable within an allelic series) | 13.9 upbm affinity estimate (log intensity, higher = more binding, comparable within an allelic series) | 10.9 upbm affinity estimate (log intensity, higher = more binding, comparable within an allelic series) | 11.9 upbm affinity estimate (log intensity, higher = more binding, comparable within an allelic series) | 12.8 upbm affinity estimate (log intensity, higher = more binding, comparable within an allelic series)
4 | ACTAATGG | 12.9 upbm affinity estimate (log intensity, higher = more binding, comparable within an allelic series) | 13.5 upbm affinity estimate (log intensity, higher = more binding, comparable within an allelic series) | 12.7 upbm affinity estimate (log intensity, higher = more binding, comparable within an allelic series) | 12.1 upbm affinity estimate (log intensity, higher = more binding, comparable within an allelic series) | 12.3 upbm affinity estimate (log intensity, higher = more binding, comparable within an allelic series) | 12.2 upbm affinity estimate (log intensity, higher = more binding, comparable within an allelic series) | 10.5 upbm affinity estimate (log intensity, higher = more binding, comparable within an allelic series) | 11.9 upbm affinity estimate (log intensity, higher = more binding, comparable within an allelic series) | 12.2 upbm affinity estimate (log intensity, higher = more binding, comparable within an allelic series) | 11.5 upbm affinity estimate (log intensity, higher = more binding, comparable within an allelic series) | 13 upbm affinity estimate (log intensity, higher = more binding, comparable within an allelic series) | 13.5 upbm affinity estimate (log intensity, higher = more binding, comparable within an allelic series) | 10.8 upbm affinity estimate (log intensity, higher = more binding, comparable within an allelic series) | 11.3 upbm affinity estimate (log intensity, higher = more binding, comparable within an allelic series) | 12.1 upbm affinity estimate (log intensity, higher = more binding, comparable within an allelic series)
5 | GTTAATGA | 13.3 upbm affinity estimate (log intensity, higher = more binding, comparable within an allelic series) | 14 upbm affinity estimate (log intensity, higher = more binding, comparable within an allelic series) | 13.5 upbm affinity estimate (log intensity, higher = more binding, comparable within an allelic series) | 13.4 upbm affinity estimate (log intensity, higher = more binding, comparable within an allelic series) | 13.3 upbm affinity estimate (log intensity, higher = more binding, comparable within an allelic series) | 11.9 upbm affinity estimate (log intensity, higher = more binding, comparable within an allelic series) | 10.7 upbm affinity estimate (log intensity, higher = more binding, comparable within an allelic series) | 11.9 upbm affinity estimate (log intensity, higher = more binding, comparable within an allelic series) | 13.1 upbm affinity estimate (log intensity, higher = more binding, comparable within an allelic series) | 12.7 upbm affinity estimate (log intensity, higher = more binding, comparable within an allelic series) | 13.5 upbm affinity estimate (log intensity, higher = more binding, comparable within an allelic series) | 14.1 upbm affinity estimate (log intensity, higher = more binding, comparable within an allelic series) | 10.9 upbm affinity estimate (log intensity, higher = more binding, comparable within an allelic series) | 12.3 upbm affinity estimate (log intensity, higher = more binding, comparable within an allelic series) | 12.8 upbm affinity estimate (log intensity, higher = more binding, comparable within an allelic series)
6 | GCTCGTTA | 11.4 upbm affinity estimate (log intensity, higher = more binding, comparable within an allelic series) | 11.6 upbm affinity estimate (log intensity, higher = more binding, comparable within an allelic series) | – | – | – | 10.1 upbm affinity estimate (log intensity, higher = more binding, comparable within an allelic series) | – | – | – | – | – | – | – | – | –
7 | CCGCCTAG | 7.58 upbm affinity estimate (log intensity, higher = more binding, comparable within an allelic series) | 7.95 upbm affinity estimate (log intensity, higher = more binding, comparable within an allelic series) | – | – | – | – | – | – | – | – | – | – | – | – | –
8 | CGAGGCAC | 7.73 upbm affinity estimate (log intensity, higher = more binding, comparable within an allelic series) | 7.43 upbm affinity estimate (log intensity, higher = more binding, comparable within an allelic series) | – | – | – | – | – | – | – | – | – | – | – | – | –
9 | CGGGGGTC | 7.85 upbm affinity estimate (log intensity, higher = more binding, comparable within an allelic series) | 7.45 upbm affinity estimate (log intensity, higher = more binding, comparable within an allelic series) | – | – | – | – | – | – | – | – | – | – | – | – | –
10 | CATCATTA | 13.4 upbm affinity estimate (log intensity, higher = more binding, comparable within an allelic series) | 14 upbm affinity estimate (log intensity, higher = more binding, comparable within an allelic series) | 12.9 upbm affinity estimate (log intensity, higher = more binding, comparable within an allelic series) | 12.8 upbm affinity estimate (log intensity, higher = more binding, comparable within an allelic series) | 12.7 upbm affinity estimate (log intensity, higher = more binding, comparable within an allelic series) | – | 10.8 upbm affinity estimate (log intensity, higher = more binding, comparable within an allelic series) | – | 12.5 upbm affinity estimate (log intensity, higher = more binding, comparable within an allelic series) | 12.3 upbm affinity estimate (log intensity, higher = more binding, comparable within an allelic series) | 13.2 upbm affinity estimate (log intensity, higher = more binding, comparable within an allelic series) | 14 upbm affinity estimate (log intensity, higher = more binding, comparable within an allelic series) | 11 upbm affinity estimate (log intensity, higher = more binding, comparable within an allelic series) | 11.8 upbm affinity estimate (log intensity, higher = more binding, comparable within an allelic series) | 12.3 upbm affinity estimate (log intensity, higher = more binding, comparable within an allelic series)
11 | TATAATGA | 13 upbm affinity estimate (log intensity, higher = more binding, comparable within an allelic series) | 13.5 upbm affinity estimate (log intensity, higher = more binding, comparable within an allelic series) | – | – | – | – | 10.5 upbm affinity estimate (log intensity, higher = more binding, comparable within an allelic series) | – | 12 upbm affinity estimate (log intensity, higher = more binding, comparable within an allelic series) | 11.9 upbm affinity estimate (log intensity, higher = more binding, comparable within an allelic series) | 12.8 upbm affinity estimate (log intensity, higher = more binding, comparable within an allelic series) | 13.6 upbm affinity estimate (log intensity, higher = more binding, comparable within an allelic series) | 10.9 upbm affinity estimate (log intensity, higher = more binding, comparable within an allelic series) | 11.2 upbm affinity estimate (log intensity, higher = more binding, comparable within an allelic series) | 12.1 upbm affinity estimate (log intensity, higher = more binding, comparable within an allelic series)
